Compound activity: PubChem BioAssay, several laboratories
In the library only some 4.2% were active in any assay of this set; here they are far more common.
Hsp70 activator = Hsp70 transcriptional activators, primary screen, cell-based, HeLa, Hsp70 promoter luciferase, luminescence, 10 µM | 200,000 tested, 0.04% active | AID 1203, 2008 | activation, % at 10 µM | HeLa Hsp70 promoter luciferase reporter; scaled: vehicle 0, proteasome-inhibitor control 100%;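 active means activation above the mean across all tested compounds plus 3 SD, cutoff set per campaign, cut at about 5.5% in these data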
S1P4 antagonist = S1P4 receptor antagonists, primary screen, cell-based | Sphingosine 1-phosphate receptor 4 (Homo sapiens), O95977 | S1P4-expressing cells, antagonist mode, reporter read-out | inhibition, % at 4.98 µM | 220,000 tested, 0.26% active | AID 1510, 2009; in the data active means inhibition above about 29%
Target sequence (O95977 whole entry, looked up): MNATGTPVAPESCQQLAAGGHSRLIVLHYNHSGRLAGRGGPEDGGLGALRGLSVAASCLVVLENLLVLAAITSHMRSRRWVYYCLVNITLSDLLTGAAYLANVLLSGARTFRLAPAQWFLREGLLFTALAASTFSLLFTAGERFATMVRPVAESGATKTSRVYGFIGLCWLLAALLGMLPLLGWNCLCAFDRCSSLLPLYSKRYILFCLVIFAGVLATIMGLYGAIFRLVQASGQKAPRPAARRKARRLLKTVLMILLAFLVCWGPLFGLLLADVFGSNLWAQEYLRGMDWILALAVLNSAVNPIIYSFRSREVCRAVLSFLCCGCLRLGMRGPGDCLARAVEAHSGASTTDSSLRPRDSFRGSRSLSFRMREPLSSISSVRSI
S1P4 ag = S1P4 receptor agonists, primary screen, cell-based. AID 1509, 2009. 220,000 tested, 0.35% active. S1P4-expressing cell line, agonist reporter assay. Sphingosine 1-phosphate receptor 4 (Homo sapiens), O95977. activation, % at 4.98 µM; in the data active means activation above about 11%
CHOP inhibitor = inhibitors of CHOP promoter induction, primary screen, cell-based, unfolded protein response, luciferase reporter | CHO-K1 CHOP-promoter luciferase, tunicamycin-induced, 15-18 h | inhibition, % at 10 µM | 220,000 tested, 3.8% active;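 active means compounds that reduced the stress-induced luciferase reporter signal by more than about 70% of percent inhibition, limit read from the data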
Large screens that a line does not name were inactive.

COC(=O)c1cc(NC(=O)c2c(Cl)nc3sccn23)cc(C(=O)OC)c1	CHOP inhibitor 76.0
Cc1ccc(-c2nnc(N3CCC(C)CC3)c3ccccc23)cc1	CHOP inhibitor 84.3
Cn1c(SCc2c(Cl)cccc2Cl)nc(C(F)(F)F)cc1=O	CHOP inhibitor 82
CN(C(=O)COc1ccc(C(C)(C)C)cc1)C1CCS(=O)(=O)C1 (stereo unspecified)	none
NC(=S)NC1CCS(=O)(=O)C1 (stereo unspecified)	none
CNS(=O)(=O)c1cccc(C(=O)OCC(=O)/C=C2/N(C)c3ccccc3C2(C)C)c1	CHOP inhibitor 73
CCC(C)(C)c1ccc(OCCCC[n+]2cccc(C)c2C)c(C(C)(C)CC)c1	CHOP inhibitor 78.5 (no result: Hsp70 activator)
CS(=O)(=O)N(CC(=O)Nc1ccc2c(c1)OCO2)Cc1ccc(Cl)cc1	none
CCn1c(NC(=O)Nc2cccc(C)c2C)cc2sccc21	CHOP inhibitor 90
CC(C)(C)c1ccc(-c2nc(-c3ccncc3)no2)cc1	CHOP inhibitor 81.9
Cc1cc(C)nc(NS(=O)(=O)c2ccc(N/C=C/C(=O)c3ccc(Cl)c(Cl)c3)cc2)n1	CHOP inhibitor 80
CCCc1cc(NCc2ccccn2)n2nc(C)c(-c3ccccc3)c2n1	none (no result: Hsp70 activator)
CCCNC(=O)c1c(N)n(-c2cccc(OC)c2)c2nc3ccccc3nc12	CHOP inhibitor 88.8
Cc1ccc(Nc2nc(=O)c3cc([N+](=O)[O-])ccc3s2)cc1	CHOP inhibitor 93.3 (no result: Hsp70 activator)
CC(=O)c1cccc(NC(=O)NC2CC3CCCC(C2)N3CC(C)C)c1 (stereo unspecified)	none
Cc1ccc(-c2nc(N)sc2CC(=O)OCC(=O)NCC2CCCO2)cc1 (stereo unspecified)	none
CC(=O)C(Cl)C(=O)Nc1ccccc1 (stereo unspecified)	CHOP inhibitor 83
CC(=O)OCCN(Cc1ccccc1)Cc1ccc2c(c1)OCO2	CHOP inhibitor 70
CCn1c(C)nc2cc(C(=O)NNC(=O)c3ccc(Cl)nc3)ccc21	none
COc1ccccc1Nc1nc(-c2cccs2)cs1	none (no result: CHOP inhibitor)
CCc1ccc(-c2nc(CN3CCC(C(=O)NCc4ccccc4OC)CC3)c(C)o2)cc1	CHOP inhibitor 79
O=C(O)c1cccc(NS(=O)(=O)c2cccc3cccnc23)c1	none
Cc1cccc(C)c1OCC(=O)N=Nc1c(O)[nH]c2ccc(Br)cc12	none
O=C(Nc1ccc2oc(-c3ccccc3)nc2c1)c1ccccc1F	none
Cc1ccc(OCCN2CCN(CC(O)Cn3c4ccccc4c4ccccc43)CC2)cc1 (stereo unspecified)	CHOP inhibitor 96
O=C(N/N=C/c1cccnc1)c1ccc(NC(=O)C(c2ccccc2)c2ccccc2)cc1	CHOP inhibitor 77.9
O=C(NCCN1CCN(c2ccccc2F)CC1)c1cccn2c(=O)c3ccccc3nc12	CHOP inhibitor 76
Cc1csc(NC(=O)C2CCN(S(=O)(=O)c3cccs3)CC2)n1	none
CCOC(=O)c1sc(N)c(C#N)c1CSc1nnc(C2CC2)n1N	none
Cc1cccc(OCC(=O)Nc2ccc(C(=O)NCc3cccnc3)cc2)c1	none
O=C(CN(Cc1ccccc1)S(=O)(=O)c1ccccc1)N/N=C/c1ccc2c(c1)OCO2	none
Cc1noc(C)c1S(=O)(=O)N(CC(=O)N1CCCCCC1)c1ccc(C(C)C)cc1	none
CC1=CC(C)(C)N2C(=O)C3(C(C#N)=C(N)OC4=C3C(=O)CCC4)c3c(C)c(C)cc1c32 (stereo unspecified)	none
CCc1ccc(Cn2nnc(C(=O)Nc3cccc(C)c3)c2N)cc1	CHOP inhibitor 71
Nc1nc(Nc2cccc3ccccc23)nc(C2CCCC2=O)n1 (stereo unspecified)	none
CC1Sc2n(c3ccccc3[n+]2C)N=C1c1ccccc1 (stereo unspecified)	none
Fc1ccc2c(Cl)c(-c3nnc(-c4cccs4)o3)sc2c1	CHOP inhibitor 90.6
COc1ccc(/C=C/C(=O)N2c3ccccc3Sc3ccc(C(F)(F)F)cc32)cc1	none
CCCCCCCCn1c2c(c(=N)c3ccccc31)CCC2	CHOP inhibitor 77.2
N=C1S/C(=C\c2ccc(O)cc2)C(=O)N1c1ccc(F)cc1	CHOP inhibitor 83
C=CCn1c(CNC(=O)c2cccs2)n[nH]c1=S	none
N#Cc1nc(Cc2cccc3ccccc23)oc1N1CCCCC1	CHOP inhibitor 76
COc1ccc(Cc2nnc(NC(=O)Cn3cnc4c3c(=O)n(C)c(=O)n4C)s2)cc1OC	none
COc1ccc(F)cc1C(=O)C1CCCN(C(=O)CCN2CCCCO2)C1 (stereo unspecified)	none
Cc1ccccc1NCC(=O)N/N=C/c1ccc([N+](=O)[O-])cc1	none
CCC1=Nc2cc(C(=O)NCc3cccnc3)ccc2Sc2ccc(C)cc21	none (no result: Hsp70 activator)
CCOc1ccc(-c2csc(/C(C#N)=C\c3ccc(O)c([N+](=O)[O-])c3)n2)cc1	CHOP inhibitor 93.7
O=C(Nc1ccc(Cl)cc1)/C(=C/c1ccc([N+](=O)[O-])cc1)c1nc2ccccc2s1	CHOP inhibitor 104.7
CC(C)(C)c1ccc(CN2C3=NCCCN3c3ccccc32)cc1	none
O=C(Nc1cccc(NC(=O)c2cccs2)c1)c1cccnc1	none
Cc1ccc(OCCn2c(C)c(/C=N/n3cnnc3)c3ccccc32)cc1	CHOP inhibitor 81
O=C(CNc1cccc2ccccc12)N/N=C/c1ccc([N+](=O)[O-])cc1	CHOP inhibitor 72
CCCc1n[nH]c2c1/C(=N\O)CCC2	none
CCc1ccc2c(c1)C(c1ccncc1)=NNC(c1ccccc1)=N2	none
COc1cc2c(cc1OC)C(c1cccc(OC)c1OC)CC(=O)N2 (stereo unspecified)	none
O=C(Nc1cccc(Cl)c1N1CCCC1)c1ccc([N+](=O)[O-])o1	none
Cc1cc(OC(=O)N2CCCCC2)cc(C)c1Cl	CHOP inhibitor 76.0
Cc1ccc(C)c(OCC(O)CN2CCC(CN3C(=O)c4cccc5cccc(c45)C3=O)CC2)c1 (stereo unspecified)	CHOP inhibitor 75.5
CCC(CC)c1nnc(NC(=O)C2CC(=O)N(c3ccc4c(c3)OCCO4)C2)s1 (stereo unspecified)	none
COc1ccc(/C=N/NC(=O)Cn2nc([N+](=O)[O-])cc2C)c(OC)c1OC	none (no result: Hsp70 activator)
COc1ccc(C(=O)/C=C/Nc2ccc(S(=O)(=O)Nc3cccc(C(C)=O)c3)cc2)cc1	CHOP inhibitor 79
COc1ccc(Br)c(C(=O)N2CCN(S(=O)(=O)/C=C/c3ccccc3)CC2)c1	none
CSc1nsc(N/N=C/c2ccc3c(c2)OCO3)c1C#N	CHOP inhibitor 76
O=C(c1ccc(N2CCCC2)c([N+](=O)[O-])c1)N1CCN(CCO)CC1	none (no result: Hsp70 activator)
OC(CN1CCN(c2ccccc2)CC1)Cn1c2ccccc2c2ccccc21 (stereo unspecified)	CHOP inhibitor 80
COCCCN1CN(S(=O)(=O)c2ccc(Cl)cc2)c2nc3ccccc3nc21	CHOP inhibitor 93.0
CCOC(=O)c1c(NC(=O)CSc2ncnc3ccccc23)sc(C(C)=O)c1C	CHOP inhibitor 74.7
